Data on 35 compounds can be found in ChEMBL document CHEMBL3433997, “St. Jude Leishmania screening dataset” (2016).

What all share (type): functional
The target in assay [1] is Solute carrier family 2, facilitated glucose transporter member 1 (Homo sapiens) (UniProt P11166). Put plainly: ST_JUDE_LEISH: Cytotoxicity at 2uM final concentration against transgenic Leishmania Mexicana promastigotes LmGLUT1 that are glucose transport deficient and complemented with the human glucose transporter GLUT1. Activity is measured by DNA content using SYBR green in vitro.

The target of assay [2] is Hexose transporter 1 (Plasmodium falciparum) (UniProt O97467). The assay can be described thus: ST_JUDE_LEISH: Cytotoxicity at 2uM final concentration against transgenic Leishmania Mexicana promastigotes LmPfHT that are glucose transport deficient and complemented with the Plasmodium falciparum hexose transporter. Activity is measured by DNA content using SYBR green in vitro.

For assay [3], the target named is Glucose transporter (Leishmania mexicana) (UniProt O61059). Put plainly: ST_JUDE_LEISH: Cytotoxicity at 2uM final concentration against transgenic Leishmania Mexicana promastigotes LmGT2 that are glucose transport deficient and complemented with the L. Mexicana glucose transporter 2. Activity is measured by DNA content using SYBR green in vitro.

Chain of Solute carrier family 2, facilitated glucose transporter member 1 (Homo sapiens) (P11166 whole entry): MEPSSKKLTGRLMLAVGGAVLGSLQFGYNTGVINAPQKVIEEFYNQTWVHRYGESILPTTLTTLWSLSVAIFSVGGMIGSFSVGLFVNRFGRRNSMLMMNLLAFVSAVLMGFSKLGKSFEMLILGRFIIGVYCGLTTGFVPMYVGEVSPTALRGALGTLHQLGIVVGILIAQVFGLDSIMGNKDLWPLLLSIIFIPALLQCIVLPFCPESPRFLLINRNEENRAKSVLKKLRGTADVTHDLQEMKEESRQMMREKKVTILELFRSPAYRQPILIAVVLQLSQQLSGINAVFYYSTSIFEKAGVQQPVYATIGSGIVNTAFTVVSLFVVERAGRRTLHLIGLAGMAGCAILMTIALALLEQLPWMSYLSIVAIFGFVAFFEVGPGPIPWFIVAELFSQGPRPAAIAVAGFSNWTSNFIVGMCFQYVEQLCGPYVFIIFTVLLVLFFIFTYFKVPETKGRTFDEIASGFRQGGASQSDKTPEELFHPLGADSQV

Broadly, the inhibition is the relative decrease from the control value, in per cent. As for `CC(C)(C)COc1ccc2c(N)n[nH]c2c1`, the inhibition in assay [1] was -1.62%; in assay [2] it was -1.52%; in assay [3] it was -0.66%.
The corresponding values for `CCNc1cc(C(=O)N[C@@H](Cc2ccccc2)[C@H](O)CNC2CCC(F)(F)CC2)c(F)c(N2CCCCS2(=O)=O)c1` are -0.9%, -1.47% and -1.39%.
The matching figures for `O=C(Cc1ccccc1)NC(c1ccc(Cl)cc1)c1ccc2cccnc2c1O` (stereo not given): 6.92%, 4.47% and 1.97%.
For `CC(C)N(Cc1ccc(-c2ccc(C(F)(F)F)cc2)cc1)C(=O)Cn1c(CCc2cccc(F)c2F)cc(=O)c2ccc(CCCN3CCCCC3)cc21`, the inhibition in assay [1] turned out to be 3.56%; in assay [2] it was 4.4%; in assay [3], 3.61%.
The matching figures for `N=C(N)Nc1ccc(OCCCCCOc2ccc(NC(=N)N)cc2)cc1`: 13.7%, 20.2% and 0.71%.
With `CC1(C)CCCN(c2ncc(-c3cccc(CNCc4ccccc4O)c3)cn2)C1`, the inhibition amounted to 2.91% in assay [1], 2.13% in assay [2] and 3.18% in assay [3].
For `C[C@@H](CC1CCCCC1)OC(=O)N[C@H]1CCN(C#N)C1`, the results for the inhibition in assay [1], in assay [2] and in assay [3] were 12.8%, 8.07% and 7.29%, respectively.
The corresponding values for `COc1ccc(CCNCCCCNCCc2ccc(OC)c3ccccc23)c2ccccc12` are 64.4%, 55.5% and 102%.
The matching figures for `OC(c1ccccc1)C1CN(CCc2ccccc2)CCC1(O)c1ccccc1` (stereo not given): 0.73%, -1.7% and -1.32%.
In the case of `O=C(O)c1ccc2c(c1)N(C(=O)CNCc1ccc(F)cc1)CC(=O)N2CCCc1ccccc1`, the inhibition in assay [1] is -4.22%; in assay [2] it was -1.82%; in assay [3], -2.25%.
The matching figures for `c1ccc(-c2cc(NCc3cccc4ccccc34)c3[nH]ncc3n2)cc1`: 5.11%, 5.96% and 6.54%.
The corresponding values for `CN(Cc1cccc(C#N)c1)C1CCN(c2cc(NC(=O)c3ccc(F)cc3)ccn2)CC1` are 3.29%, 2.12% and 4.06%.
The matching figures for `COc1csc2cc(Br)ccc12`: 1.01%, 1.16% and 0.18%.
In the case of `COc1c(C2CCN(CCCCNC(=O)c3ccc(-c4ccc(Cl)cc4)cc3)CC2)ccc2c1C(C)(C)CCC2(C)C`, the results for the inhibition in assay [1], in assay [2] and in assay [3] were -1.1%, -1.15% and -2.13%, respectively.
The corresponding values for `COc1ccc(-c2csc(NC(=O)CCC(=O)O)n2)cc1OC` are 0.77%, 1.36% and 3.83%.
Take `Cc1cc(I)ccc1Nc1nc2nonc2nc1Nc1ccc(I)cc1C`: the inhibition in assay [1] stood at 9.92%; in assay [2] it was 9.02%; in assay [3], 9.11%.
For the compound `O=C(Nc1ccc(Cn2ncc(N3CCCNCC3)c(Cl)c2=O)cc1)Nc1cc(F)cc(C(F)(F)F)c1`, the inhibition was found to be 2.7% in assay [1], 3.7% in assay [2] and 0.99% in assay [3].
`O=C(NOCCCCOc1ccc(Cl)c(Cl)c1)c1ccccc1`: the inhibition is -2.66% in assay [1], -2.61% in assay [2] and -1.29% in assay [3].
The matching figures for `COc1ccc(CNC2Cc3ccccc3C2)cc1-c1ccc(S(=O)(=O)NCCN2CCCC2)c(F)c1`: 28.3%, 14% and 6.14%.
Turning to `CCOc1ccc(-c2nonc2NC(=O)c2cccc(Cl)c2)cc1OCC`, the inhibition was 2.52% in assay [1], 3.66% in assay [2] and -0.71% in assay [3].
Regarding `CC(C)COc1ccc(Cl)cc1Cc1ccc(-c2nc3cc(CCN(C)C)ccc3[nH]2)o1`, the figures for the inhibition in assay [1], in assay [2] and in assay [3] were 2.44%, 4.3% and 3.29%, respectively.
The matching figures for `CCN(CC)/C(=N/C(=N)NCc1ccc(Cl)cc1)NCCCCCCN/C(=N\C(=N)NCc1ccc(Cl)cc1)N(CC)CC`: 9.05%, 8.96% and 8.12%.
The matching figures for `N#Cc1ccc2c(c1)CCN(CCCn1c(-c3ccc4ccccc4c3)nc3ccncc31)CC2`: 15.1%, 16.1% and 10.4%.
The matching figures for `CN(C)CCCNCc1cn(S(=O)(=O)c2ccccc2Cl)c2ccccc12`: 5.36%, 5.25% and 7.6%.
In the case of `O=C(NC1CC1)c1ccc(N2CCCCN2CCc2ccccc2)c(C(F)(F)F)c1`, the inhibition in assay [1] amounted to 10.5%; in assay [2] it was 19.8%; in assay [3] it was 5.87%.
The corresponding values for `CN(C)CCCNCc1ccc(-c2ccc(C(F)(F)F)cc2)cc1` are 5.63%, 4.5% and 4.81%.
The corresponding values for `COc1ccc(C#Cc2ccc(-c3c(C)[nH]c(C)c(Cl)c3=O)cc2)cc1` are 6.05%, 8.9% and 4.03%.
The matching figures for `COc1ccc2nccc([C@@H](O)CN3CCC(NCc4cc5c(F)ccc(F)c5[nH]4)CC3)c2n1`: 87.9%, 86.8% and 87.2%.
Regarding `COc1cc(-c2nc3c4ccccc4c4ccccc4c3[nH]2)cc(OC)c1OC`, the inhibition worked out at 1.82% in assay [1], 1.28% in assay [2] and 1.58% in assay [3].
The matching figures for `CCn1c(-c2nonc2N)nc2c(-c3cccc(NC(=O)Nc4ccc5c(c4)CCC5)c3)ncc(OCCCN)c21`: 2.61%, 3.19% and 2.89%.
For `O=C(Nc1cccc(-c2csc(-c3nc4ccccc4[nH]3)c2)c1)c1ccoc1`, the inhibition worked out at 3.4% in assay [1], 3.05% in assay [2] and 1.11% in assay [3].
The corresponding values for `COc1cc(N(Cc2ccccc2C)S(=O)(=O)Cc2ccccc2[N+](=O)[O-])c(OC)cc1Cl` are 3.26%, 2.73% and 3.39%.
The matching figures for `Cc1cccc2nc(-c3ccc(-c4ccc(CN5CCN(CCO)CC5)cc4)s3)[nH]c12`: 10.6%, 8.8% and 7.69%.
The matching figures for `CCCCN(CCCC)Cc1cc(N(C)c2ccc([N+](=O)[O-])cn2)ccc1O`: 2.39%, -0.26% and 1.69%.
As for `COc1ccc2ncc(F)c(CCN3CCC(NCc4cnc5c(c4)NC(=O)CS5)CC3)c2c1`, the inhibition was determined as 1.52% in assay [1], 2.49% in assay [2] and 2.03% in assay [3].
